Test results as given in PubChem BioAssay.
A number with no mark means an inactive call. No rule for the calls is given here.

Target: Pantothenate synthetase (Mycobacterium tuberculosis (strain ATCC 25618 / H37Rv)) (UniProt P9WIL5)
Assay: Recombinant Mtb pantothenate synthetase (PanC) inhibitors, coupled enzyme, confirmatory (AID 375);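 also: 0% = full reaction with vehicle and 100% = no enzyme background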
Conditions: coupled enzyme assay; at 10 µM, stronger effect = higher value

Sequence of Pantothenate synthetase (Mycobacterium tuberculosis (strain ATCC 25618 / H37Rv)) (P9WIL5 whole entry, looked up): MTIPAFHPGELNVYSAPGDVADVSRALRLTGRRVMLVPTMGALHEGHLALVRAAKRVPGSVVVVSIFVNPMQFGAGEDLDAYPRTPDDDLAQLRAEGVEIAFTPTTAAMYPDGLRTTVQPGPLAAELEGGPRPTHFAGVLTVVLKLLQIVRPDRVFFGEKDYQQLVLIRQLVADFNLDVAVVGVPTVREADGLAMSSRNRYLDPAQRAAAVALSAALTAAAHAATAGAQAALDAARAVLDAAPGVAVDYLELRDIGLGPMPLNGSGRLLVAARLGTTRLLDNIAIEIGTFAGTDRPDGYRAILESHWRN

**Q.** `O=C(NCCN1CCCCCC1)c1ccc(CS(=O)(=O)c2ccc(Br)cc2)o1` was tested. Which inhibition did it give?
**A.** The inhibition was 0%.

**Q.** How did the inhibition turn out when `Cc1cccc(N(C)C(=S)Oc2ccc3ccccc3c2)c1` was run?
**A.** The inhibition was 7%.

**Q.** For `COC(=O)c1ccc(N2C(=O)CC(N3CCN(C(=O)c4ccco4)CC3)C2=O)cc1` (stereo not given), which inhibition is on record?
**A.** Its inhibition is 0%.

**Q.** `Cc1ccc2nc(-c3ccc4c(c3)OCCO4)cc(C(=O)O)c2c1` was tested. Which inhibition did it give?
**A.** The inhibition was 0%.

**Q.** With `CCN(CC)c1ccc(NC(=O)c2cncc(Br)c2)cc1` as the compound, how does the inhibition read?
**A.** The inhibition was 0%.
